SKKanGAS inh: S. pyogenes SKKanGAS growth inhibitors in kanamycin, primary screen, streptokinase expression inhibitor project, SKKanGAS strain, BacTiter-Glo luminescence; actives 1.3% (n = 300,000); 6 h; inhibition, % at 7.5 µM;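 active = mean replicate score, as percent of positive control median, at least 50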;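 also: strain carries kanamycin resistance gene driven by streptokinase promoter and grows in 40 µg/ml kanamycin; loss of luminescence reflects streptokinase promoter inhibition or plain growth inhibition; 0% = median of DMSO wells and 100% = positive control at its reference dose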
Beta apoptosis: inhibitors of cytokine-induced beta cell apoptosis, primary screen, luminescence. INS-1E cytokine-induced death, ATP luminescence, 48 h; percent of positive-control rescue, neutral wells zero. protection from apoptosis, % (test concentration not listed). actives 0.8% (n = 300,000);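 active = Every replicate reaches about 75%, or at least half do and their mean reaches it too, limit read from the data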;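 also: 0% = cytokine-treated negative control wells and 100% = positive control rescue; higher means more ATP so stronger rescue from cytokine killing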
NR3A LBD binder: binders of NR3A ligand-binding domain, primary screen, biophysical, differential scanning fluorimetry, uHTS; Glutamate receptor ionotropic, NMDA 3A (GRIN3A) ligand-binding domain; NR3A LBD differential scanning fluorimetry, Tm shift; 0% = protein alone, 100% = glycine-bound protein; Tm shift relative to glycine control, % at 25 µM; actives 2.5% (n = 340,000); AID 1259313, 2017;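 active = melting temperature shift of at least 10% of the positive control shift, at one fixed dose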
Mdm2-MdmX inh: inhibitors of human Mdm2-MdmX association, primary screen, cell-based, luminescence, split luciferase, SaOS-2, uHTS; Protein Mdm4 (Homo sapiens) + E3 ubiquitin-protein ligase Mdm2 (Homo sapiens), …; SaOS-2 split-luciferase Mdm2/MdmX complementation; inhibition, % at 8 µM; actives 3% (n = 330,000); AID 485346, 2010;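 active = inhibition of at least 50% at 8 µM in the primary screen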
Target sequence (O15151 whole entry, looked up): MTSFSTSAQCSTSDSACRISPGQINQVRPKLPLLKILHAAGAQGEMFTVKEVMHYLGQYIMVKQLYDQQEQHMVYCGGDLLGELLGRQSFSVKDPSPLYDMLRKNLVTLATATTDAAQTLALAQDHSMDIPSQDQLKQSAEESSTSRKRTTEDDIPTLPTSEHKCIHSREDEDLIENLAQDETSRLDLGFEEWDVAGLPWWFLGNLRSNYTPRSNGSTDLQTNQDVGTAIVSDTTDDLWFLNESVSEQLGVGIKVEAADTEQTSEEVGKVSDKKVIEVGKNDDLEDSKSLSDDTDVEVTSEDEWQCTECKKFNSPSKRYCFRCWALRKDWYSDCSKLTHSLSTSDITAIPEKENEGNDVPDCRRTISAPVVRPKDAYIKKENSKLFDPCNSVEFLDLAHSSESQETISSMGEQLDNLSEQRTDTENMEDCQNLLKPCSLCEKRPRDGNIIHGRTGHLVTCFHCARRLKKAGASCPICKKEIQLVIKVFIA
Target sequence (Q00987 whole entry, looked up): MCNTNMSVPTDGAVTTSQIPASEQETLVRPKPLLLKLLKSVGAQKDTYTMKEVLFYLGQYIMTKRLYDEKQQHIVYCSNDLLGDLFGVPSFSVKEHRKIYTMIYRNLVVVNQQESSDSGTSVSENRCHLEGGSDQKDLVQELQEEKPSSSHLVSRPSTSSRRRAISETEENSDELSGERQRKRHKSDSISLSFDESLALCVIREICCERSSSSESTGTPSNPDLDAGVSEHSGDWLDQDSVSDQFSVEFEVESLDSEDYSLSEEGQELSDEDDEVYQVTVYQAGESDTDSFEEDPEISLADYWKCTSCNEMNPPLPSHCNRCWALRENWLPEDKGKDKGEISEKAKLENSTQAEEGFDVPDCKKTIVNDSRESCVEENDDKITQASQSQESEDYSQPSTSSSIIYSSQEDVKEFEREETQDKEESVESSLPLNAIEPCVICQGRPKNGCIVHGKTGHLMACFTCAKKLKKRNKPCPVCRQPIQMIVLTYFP
MPTP block: mitochondrial permeability transition pore inhibitors, primary screen, biochemical, isolated mouse mitochondria, absorbance; Ca2+ swelling absorbance, 30 min; inhibition, % at 10 µM; actives 1.4% (n = 360,000);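 active = inhibition of 50% or more, scaled per plate between neutral and stimulator controls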;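 also: 0% = DMSO wells given calcium and 100% = 1 mM EGTA wells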
CSC inhib: cancer stem cell viability inhibitors, primary screen, luminescence; actives 1.1% (n = 300,000); cancer stem cell-like cells viability; inhibition, % at 7.5 µM; AID 2717, 2010; in the data active = inhibition above about 75%; tested in HMLE shEcad cells
Active calls of the source: *; . = not tested or not shown. An excerpt weighted towards active compounds, which were near 6.9% of everything screened.

SMILES | SKKanGAS inh | Beta apoptosis | NR3A LBD binder | Mdm2-MdmX inh | MPTP block | CSC inhib
COc1cc(C2C(c3ccccc3)C(c3cc(OC)cc(=O)o3)C2c2ccccc2)oc(=O)c1 (stereo not drawn) | . | . | -3.7 | . | -1.2 | .
CCc1cc(-c2[nH]ncc2-c2ccc([N+](=O)[O-])cc2)c(O)cc1OC | 8.5 | -11.7 | 29.0* | 12.6 | 5.0 | 43.5
Cc1nn(C)c(C)c1C1C(C#N)=C(N)OC2=C1C(=O)CCC2 (stereo not drawn) | -11.5 | 0.2 | 11.6* | -19.8 | 0.7 | -9.4
Cc1ccc(NC(=O)C(Nc2ccccc2)c2ccccc2)cc1 (stereo not drawn) | 8.3 | 1.9 | -2.7 | 21.4 | 0.7 | 24.0
CCN1CCN(c2cc(C)c3cc(NC(=O)c4ccncc4)ccc3n2)CC1 | -0.2 | . | 0.2 | 1.5 | 3.0 | 3.3
CCN1C(=NCCOC)N[C@@H](c2ccccc2)[C@H](C(=O)OC)[C@H]1C | . | -5.5 | -0.6 | 3.7 | 0.1 | -15.6
CN(CC(=O)Nc1ccc(Cl)c(C(F)(F)F)c1)C(=O)Cc1c[nH]c2ccccc12 | 19.0 | 1.0 | 12.1* | 27.5 | 0.6 | 7.4
COc1ccccc1CNC(=O)CCc1nc2ccccc2c(=O)[nH]1 | 2.5 | -2.1 | 0.6 | 4.5 | -3.4 | -0.2
Cc1ccc(NC(=O)c2cc(S(=O)(=O)NCC3CCCO3)ccc2F)cc1 (stereo not drawn) | . | . | . | . | -2.7 | .
FC(F)(F)c1cc(CCN2C(=S)NC[C@@H]2Cc2ccccc2)cc(C(F)(F)F)c1 | 16.4 | 1.3 | 13.2* | -18.2 | 1.4 | 64.6
C/C(C/C(C)=C1/SC(=S)NC1=O)=C1\SC(=S)NC1=O | . | . | 0.2 | . | -1.4 | .
COc1ccc(NC(=O)NCCC2=CCCCC2)cc1 | -2.1 | -0.8 | 30.6* | -146.7 | 1.8 | 13.9
CCOC(=O)Nc1sc2nc(C)cc(C)c2c1-n1cccc1 | 0.1 | -1.3 | 9.6 | 31.3 | 0.7 | 3.1
O=C(Nc1nnc(-c2ccco2)o1)c1ccc(Cl)s1 | 51.3* | . | -0.5 | 18.4 | -1.3 | 1.6
CC(C)CCN1C(=O)C2(OCCCO2)c2cc(Cl)ccc21 | 15.3 | -3.7 | -0.4 | 0.6 | -1.1 | 2.2
CC(C)(C)c1ccc(C(=O)N2CCN(C(=O)c3ccco3)CC2)cc1 | 49.7* | . | 0.1 | 15.6 | -0.2 | -0.6
Cc1c(O)cc2c(c1O)C(=O)CC(c1ccccc1)O2 (stereo not drawn) | 2.8 | 13.0 | -3.0 | -5.3 | -0.6 | 76.8*
CCOC(=O)c1[nH]c2ccc(F)cc2c1NC(=O)C1=COCCO1 | -0.4 | -3.7 | 19.7* | 20.4 | 1.6 | 6.2
O=C(Nc1ccccc1F)c1ccc(OCc2ccccc2)cc1 | 6.3 | -8.6 | 17.3* | -153.7 | 1.5 | 14.5
CN(CC(=O)Nc1ccc(F)cc1)S(=O)(=O)c1ccc2c(c1)c(=O)n(C)c(=O)n2C | 6.4 | -1.9 | 10.5* | 23.1 | -1.7 | -3.3
O=c1[nH]c2ccccc2nc1-c1ccccc1 | 1.0 | 2.3 | 0.5 | -3.6 | -0.1 | 0.3
O=C(Nc1ccc(Cl)cc1)Nc1ccc2c(c1)OCO2 | -0.5 | -8.0 | 1.7 | -72.4 | 32.7 | 9.7
O=C(COc1cc2oc(=O)c3c(c2cc1Cl)CCCC3)NCC1CCC(C(=O)O)CC1 (stereo not drawn) | 7.9 | -0.2 | -4.3 | 7.3 | 0.8 | 4.8
CCCCNC1=CC(=O)C(=O)c2ccccc21 | 1.3 | 99.1* | 1.3 | -11.1 | 2.5 | 7.7
CC(=O)Nc1cccc(NC(=O)CSc2nnc(NC(=O)c3ccco3)s2)c1 | 26.5 | 6.7 | 11.4* | 22.7 | 0.4 | -15.1
SMILES | SKKanGAS inh | Beta apoptosis | NR3A LBD binder | Mdm2-MdmX inh | MPTP block | CSC inhib
CCC/C=C(\CCC)C(NS(=O)(=O)c1ccc(C(F)(F)F)cc1)c1ccccc1 (stereo not drawn) | 71.2* | 53.2 | . | . | . | 101.6*
O=C(CSc1nnc(CNC(=O)c2ccccc2F)o1)NC1CCCCC1 | 1.6 | -8.1 | -3.4 | 8.9 | -0.7 | -20.5
CC1CCCN(CCCNC(=O)c2cc3c(Cl)nc4ccccc4c3s2)C1 (stereo not drawn) | -6.8 | 64.6 | -2.2 | 18.9 | -5.3 | 85.5*
O=C(Nc1ccc(S(=O)(=O)N2CCOCC2)cc1)c1ccc([N+](=O)[O-])s1 | 3.4 | 90.1* | 29.5* | 37.1 | 1.2 | 63.2
Cc1noc(C)c1CSc1ccccc1C(=O)O | 0.3 | -1.2 | -0.7 | 16.6 | -2.7 | -7.1
COc1ccccc1-c1noc(CCC(=O)Nc2cccc(C)c2)n1 | -0.9 | -3.4 | 13.6* | 3.3 | -2.0 | -12.8
COc1ccc2nc3sc(C(=O)NCCN4CCc5ccccc5C4)cc3cc2c1 | 11.3 | 4.1 | 19.0* | 2.7 | 1.0 | .
O=C(NCCCN1CCOCC1)c1ccc(Sc2cccc(Cl)c2)c([N+](=O)[O-])c1 | -3.0 | . | 19.4* | 1.6 | 2.6 | .
O=[N+]([O-])c1cccc(/C=C/c2nc(C=Nc3ccc4ccccc4c3)c(O)o2)c1 | . | -2.6 | 11.1* | 27.2 | -0.2 | -9.6
COc1ccc(/C=C/C(=O)Nc2ccccc2C(=O)O)cc1 | 18.0 | 10.2 | 19.6* | -68.8 | 1.3 | 7.5
O=C(CNC(=O)c1ccc(Br)o1)NNC(=O)c1ccccc1F | 0.7 | -12.4 | 1.1 | 15.9 | -1.4 | -8.7
CC(C)OC(=O)c1c(NS(=O)(=O)c2ccccc2)sc2c1CCCC2 | 96.7* | -16.0 | -6.5 | 23.0 | -2.1 | -3.7
CC(OC(=O)c1ccc([N+](=O)[O-])o1)C(=O)Nc1nc(-c2ccc(F)c(F)c2)cs1 (stereo not drawn) | . | . | 14.8* | -19.5 | -0.9 | .
Cc1nn(-c2cc(N3CCCCC3)ccc2N)c(=O)c2ccccc12 | 1.6 | 2.6 | -0.5 | -4.5 | -0.5 | -13.3
COc1cc(NC(=O)COc2cccc3c2OC(C)(C)C3)cc(OC)c1OC | . | 55.5 | 0.9 | -0.2 | 6.4 | 5.3
CC1=C(C(=O)OCc2ccccc2)N2C(=O)[C@@H](NC(=O)COc3ccccc3)[C@H]2SC1 | 3.8 | -4.1 | 1.1 | 8.3 | -1.8 | 9.2
O=S(=O)(Cc1c(F)cccc1Cl)c1ncn[nH]1 | 0.8 | -5.1 | 0.1 | 3.9 | -0.6 | -14.4
Cc1ccc(-c2cc(-c3ccc(C)o3)nc(N)c2C#N)cc1 | 5.7 | -8.0 | -2.8 | 0.0 | -2.0 | 2.4
S=C(Nc1ccccc1)Nc1ccc(OCc2ccccc2)cc1 | -3.8 | -12.1 | 8.7 | -2.9 | 9.2 | -7.3
CC(C)OCC1CC(CC(=O)Nc2ccc([N+](=O)[O-])cc2)C(=O)O1 (stereo not drawn) | -3.4 | -0.5 | 17.6* | 9.1 | 1.3 | .
CN(Cc1nccn1C)C(=O)c1ccc2nc(Cc3ccccc3F)oc2c1 | -4.9 | -5.8 | -0.6 | -25.8 | 0.3 | -11.2
CCCCCC(=O)Nc1ccc(C(=O)COC(=O)CN2C(=O)NC3(CCCC3)C2=O)cc1 | -2.5 | 2.1 | 1.1 | 32.1 | 2.7 | -10.5
Cc1cc(C)c(S(=O)(=O)N2CCCC(C(=O)NCc3cccnc3)C2)c(C)c1 (stereo not drawn) | -4.9 | -3.6 | -2.2 | 8.6 | -1.9 | -7.8

High-throughput results deposited in PubChem by several laboratories.
